MOR-DOR inv ag – inverse agonist of human OPRM1-OPRD1 heterodimerization. inhibition, % at 9.3 µM. hit rate 0.21% among 340,000. AID 504357. P35372+P41143. cell-based MOR-DOR heterodimer luminescence, inverse agonism; in the data active = inhibition above about 22%, passing the limit was not always enough;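 note: 0% = cells with DMSO and 100% = wells without cells with DMSO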
MsrA inh – bovine MsrA inhibition. hit rate 0.75% among 360,000. inhibition, % at 15.5 µM. purified bovine MsrA, absorbance read-out. AID 651718;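 note: 0% = vehicle wells with enzyme and 100% = reference inhibitor wells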
MsrA act – activators of bovine methionine sulfoxide reductase A; hit rate 0.3% among 360,000; AID 602163; activation, % at 10.6 µM; purified bovine MsrA, absorbance read-out; in the data active = activation above about 7.5%;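 note: 0% = vehicle and 100% = reference activator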
MOR-DOR ag – OPRM1-OPRD1 heterodimerization agonism; P35372+P41143; cells, luminescence; activation, % at 9.3 µM; hit rate 0.3% among 340,000; AID 504326; in the data active = activation above about 18%;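 note: 0% = vehicle-treated cells and 100% = reference agonist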
HTR5A inv ag – counter-screen for OPRM1-OPRD1 inverse agonists: human HTR5A inverse agonism; HTR5A cell line, luminescence; P47898; inhibition, % at 9.3 µM; AID 504634; hit rate 0.083% among 340,000; in the data active = inhibition mostly above about 23%, no sharp cut-off; inactive = mostly below about 18%;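 note: 0% = cells with DMSO and 100% = no-cell wells with DMSO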
HTR5A ag ctr – activates human HTR5A in OPRM1-OPRD1 agonist counter-screen | activation, % at 9.3 µM | AID 504692 | P47898 | HTR5A agonist assay, luminescence, cell-based | hit rate 0.61% among 340,000; in the data active = activation mostly above about 9.5%, no sharp cut-off; inactive = mostly below about 7.6%;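 note: 0% = cells with vehicle only and 100% = reference agonist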
MsrA conf – confirmation of bovine MsrA inhibitors; shares compounds with MsrA inh; purified bovine MsrA, absorbance read-out; inhibition, % at 15.5 µM; hit rate 41% among 2,300; AID 651822;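 note: coupled to thioredoxin reductase with NADPH and selenocystamine and DMSO as substrate; 0% = vehicle only and 100% = full effect of reference inhibitor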
Starred values were filed as active, the others as inactive; nt = no result given. In the library only some 1.9% were active in any assay of this set; here they are far more common. Cut-off read from the data, not from the text of the source, unless noted: active = inhibition above about 4.5%; inactive = the rest.

SMILES	MOR-DOR inv ag	MsrA inh	MsrA act	MOR-DOR ag	HTR5A inv ag	HTR5A ag ctr	MsrA conf
O=C(NNC(=O)C1CC1)c1cc2cc3ccccc3nc2s1	11	4.9*	-4	-2	-11	3	2
COc1ccc(/C=N/NC(=O)c2cc(-c3ccccc3)nc3ccccc23)cc1O	14	2	-4	-3	-2	1	nt
CC(C)(C)C(=O)N1CCC[C@H]1C(O)(c1ccccc1)c1ccccc1	13	-1	-5	-2	-4	-2	nt
CN(C)c1ccc(/C=N/NC(=O)CNC(=O)/C=C/c2ccco2)cc1	17	6.7*	-7	-3	-7	-5	7.1*
COc1ccc(-c2cc(C(F)(F)F)nc(S(C)(=O)=O)n2)cc1	8	5.4*	-9	-1	-7	0	2
COC(=O)c1cc(S(=O)(=O)NCC2CCN(C(=O)C(=O)c3cc4ccccc4o3)CC2)cs1	nt	2	nt	nt	nt	nt	nt
O=C(/C=C1\C(=O)Nc2ccccc21)/C=C1\C(=O)Nc2ccccc21	-46	-1	-4	10	-18	5	nt
O=C(NC(=S)NNC(=O)[C@H]1C[C@@H]1c1ccccc1)c1ccc(F)cc1	9	0	-6	-2	-3	3	nt
Cc1ccccc1CN1[C@@H](CC(C)C)COc2cc(Br)ccc2S1(=O)=O	nt	0	nt	nt	nt	nt	nt
COc1ccccc1/C=C/C=N/NC(=O)c1ccncc1	0	9.0*	-8	0	7	-2	5.0*
O=C(NCCN1C(=O)S/C(=C\c2ccccc2F)C1=O)C1=COCCO1	-17	4.8*	-5	3	6	-2	2
CC(=O)c1sc(NC(=O)c2cccnc2Cl)nc1C	-5	5.0*	-5	1	6	-2	3
COc1c(F)cccc1C1=CC(=O)C[C@H](c2ccc3c(c2)OCO3)C1	-19	7.1*	-1	3	-8	2	3
CC(=O)c1ccc(N/N=C2/CCCNC2=O)cc1	nt	7.4*	-8	nt	nt	nt	6.2*
O=C(NC(=S)NCCCN1CCOCC1)c1ccco1	0	5.8*	-2	0	27	-3	3
COc1cc(/C=C/C(=O)Nc2ccc3[nH]c(=O)[nH]c3c2)cc(OC)c1OC	-3	5.6*	-6	1	28	0	3
CCOC(=O)C1=C(c2ccccc2)OC(N)=C(C#N)C1c1ccco1 (stereo not given)	0	6.3*	-4	0	-21	8	3
C[C@@H]1ON(C)[C@H]2C[C@H]3c4[nH]c5cccc(-c6ccccc6)c5c4CCN3C[C@@H]12	nt	1	nt	nt	nt	nt	nt
O=S(=O)(NN=C1CCCCCC1)c1ccc(Cl)cc1	17	-1	-5	-3	-30	3	nt
CCSc1nnc2c(n1)OC(C)(C)Nc1ccccc1-2	0	1	-2	0	-10	10	nt
C[C@@H]1CN(S(=O)(=O)C(C)(C)C)[C@@H](CCO)/C1=C\CCO	nt	1	nt	nt	nt	nt	nt
CCOc1ccc(N(C)S(=O)(=O)c2cc(-c3cc(C)no3)ccc2C(C)C)cc1	-5	11*	-11	1	23	-2	12*
COc1cc(/C=N/NC(=O)CNC(=O)c2ccncc2)ccc1O	8	1	-5	-1	6	6	nt
O=c1ccn(C2CC(O)C(COC(c3ccccc3)(c3ccccc3)c3ccccc3)O2)c(=O)[nH]1 (stereo not given)	nt	2	nt	nt	nt	nt	nt
Cc1ccc(N2CCN(C(C(=O)Nc3c(C)cccc3C)c3cc4ccccc4o3)CC2)cc1 (stereo not given)	nt	0	nt	nt	nt	nt	nt
SMILES	MOR-DOR inv ag	MsrA inh	MsrA act	MOR-DOR ag	HTR5A inv ag	HTR5A ag ctr	MsrA conf
CCCCNC(=O)C(NC(=O)c1cnccn1)C(=O)c1ccccc1 (stereo not given)	nt	0	nt	nt	nt	nt	nt
COC(=O)c1cc2c(c3c4ccccc4n(S(=O)(=O)c4ccc(OC)cc4)c13)C(=O)N(Cc1ccccc1OC)C2	nt	0	nt	nt	nt	nt	nt
CC(=O)N(/N=C1/C(=O)Nc2ccccc21)c1ccccc1	-12	-2	-1	2	-1	0	nt
COc1cc(/C=N/Nc2cc(C)nc(NS(=O)(=O)c3ccccc3)n2)ccc1O	-4	7.4*	-7	1	-3	8	6.9*
S=C1NC2(CCCC2)Nc2ccccc21	9	9.1*	-15	-2	11	-4	8.7*
CCOC(=O)CSc1nc(=O)n2ccc(C)cc2n1	16	4.7*	-4	-3	-10	-3	0
C=CCc1c(C)nc(C)nc1N/N=C/c1ccc(N(C)C)cc1	2	6.8*	-15	0	1	0	5.0*
CN(N=Cc1ccc(N(C)C)cc1)C(=O)c1ccccc1N	nt	5.3*	nt	nt	nt	nt	3
Oc1ccc(/C=N/N=C/c2ccc(O)c(O)c2)cc1O	6	4.7*	-6	-1	5	-1	6.4*
COC(=O)[C@]12C[C@H](CC(=O)NCC34CC5CC(CC(C5)C3)C4)C(=O)N(Cc3ccccc3)C1=C[C@H](C(C)C)O[C@@H]2C1CC1	nt	0	nt	nt	nt	nt	nt
N#C/C(=C/Nc1ccccc1C(=O)O)C(N)=O	16	5.8*	-9	-3	-9	0	6.8*
O=C(/C=C/c1ccccc1)/C=C/c1ccccc1	-5	4.9*	-6	1	6	-3	1
COc1ccc(/C=C(\C#N)C(=O)NC(C)c2ccccc2)cc1O (stereo not given)	1	4.9*	-6	0	7	1	3
O=C(C(=O)N1CCC(CNS(=O)(=O)c2ccc(F)cc2)CC1)c1cc2ccccc2o1	nt	0	nt	nt	nt	nt	nt
O=C(NCc1ccccc1)[C@H]1CCCN1C(=O)[C@H]1CCCN1C(=O)c1cccc(F)c1	nt	-1	nt	nt	nt	nt	nt
CN(/N=C/c1cc(Br)cc(Br)c1O)c1cccc(C(F)(F)F)n1	3	5.8*	-3	0	-6	1	0
Nc1ccc2c(c1)C(=O)c1ccccc1-2	9	0	-3	-2	-7	1	nt
CSc1ccc(/C=N/NC(=O)c2cccs2)cc1	nt	3	-4	nt	nt	nt	nt
Nc1ccn([C@@H]2O[C@H](C(=O)N[C@H](Cc3ccccc3)C(=O)N3CCN(C(=O)N4CCCCC4)CC3)[C@@H](O)[C@H]2O)c(=O)n1	nt	0	nt	nt	nt	nt	nt
COCC(=O)N(C)[C@H]1C[C@H]2c3[nH]c4c(-c5ccccc5)cccc4c3CCN2C(=O)[C@H]1[C@H](C)O	nt	-1	nt	nt	nt	nt	nt
COc1ccc(OC)c2sc(N(CCN(C)C)C(=O)/C=C/c3cccs3)nc12	-29	1	-3	6	-28	8	nt
Cc1ccc(-c2c(C)cc3oc(=O)cc(-c4ccccc4)c3c2C)cc1	15	0	-2	-3	0	0	nt
COc1cc(/C=N/NC2=NS(=O)(=O)c3ccccc32)cc(OC)c1OC	18	5.5*	-4	-4	-10	3	4.6*
Cc1nc(C)c(C(=O)N/N=C/c2c[nH]c3ccccc23)s1	2	nt	-2	0	-14	5	nt
CCN(CC)c1ccc(/C=N/NC(=O)Cc2cccs2)c(O)c1	-1	6.2*	-9	0	-7	3	3
Cc1cc(/C=C(\C#N)C(=O)O)c(C)n1-c1ccc(Br)cc1	20	7.4*	-6	-4	-28	-2	4.8*

Screens (PubChem)
